Assay results reported in PubChem BioAssay.
Potency and affinity values are given separately. Inconclusive results are not listed. The source made the active and inactive calls. Unless noted, how the calls were made is not given here.

What was measured:
[1] = RMG-1 ovarian cancer cell viability loss – cherry-pick, dose response (AID 687029;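 active means signal drop whose fitted half-maximal concentration is at most twice the top valid dose, in every test run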;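 further: cells exposed to compound for 96 hours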)
[2] = IOSE-T80 viability loss, PAX8-independent line – cell-based, cherry-pick, selectivity assay for PAX8 inhibitor project, dose response (AID 687032;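 active means fitted half-maximal concentration for viability loss no higher than twice the top valid dose, in every repeat run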;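 further: cells exposed to compound for 96 h before reading; 0% = neutral control wells and -100% = 2 µM mitoxantrone kill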)
[3] = CMV-driven luciferase expression suppression in HEK293 – cell-based, luminescence, dry powder, counter-screen for Pax8 inhibitor project, dose response (AID 743020;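 active means signal-lowering compounds whose fitted half-maximal concentration is at or below twice the top tested dose in every run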;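 further: HEK293 cells stably expressing the CMV luciferase reporter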)
[4] = general cell-killing toxicity readout – plate reader, dry powder samples, cytotoxicity control for PAX8 inhibitor project, dose response (AID 743021)
[5] = IGROV1 cell killing – plate reader, dry powder samples, PAX8 inhibitor project, dose response (AID 743043);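 further: more negative means fewer viable cells or more cytotoxicity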
[6] = OVCAR-3 cell viability loss – plate reader, dry powder samples, PAX8 inhibitor project, dose response (AID 743044); settings: max activity: at 35 µM, stronger effect = lower value unless noted
[7] = toxicity toward immortalized ovarian surface epithelium – cell-based, plate reader, dry powder samples, cytotoxicity control for PAX8 inhibitor project, dose response (AID 743045);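 further: 0% = neutral control median and -100% = positive control median; more negative values mean more cell killing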
[8] = A2780 cell killing – plate reader, dry powder samples, cytotoxicity control, dose response (AID 743046);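 further: 0% = neutral control wells and -100% = cytotoxic reference compound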
[9] = OVCAR8 cell viability loss – plate reader, dry powder samples, PAX8 project, dose response (AID 743197)

C[C@H](CO)N1C[C@H](C)[C@@H](CN(C)C(=O)Nc2ccc(F)cc2)OCc2ccccc2-c2c(n(C)c3ccccc23)C1=O
inactive: outcome [1] | outcome [2] | outcome [3] | outcome [4] | outcome [5] | max activity [6] 31.5% | outcome [7] | outcome [8] | outcome [9]

C[C@@H]1CCCCO[C@@H](CN(C)Cc2ccc(Cl)c(Cl)c2)[C@H](C)CN([C@H](C)CO)C(=O)c2cc(NC(=O)Nc3ccccc3)ccc2O1
inactive: outcome [1] | outcome [2] | outcome [3] | outcome [4] | outcome [5] | max activity [6] 13.2% [at 0.5 µM, stronger effect = lower value] | outcome [7] | outcome [8] | outcome [9]

C[C@@H]1CN([C@@H](C)CO)S(=O)(=O)c2ccc(C#Cc3ccccc3F)cc2O[C@H]1CN(C)CC1CCOCC1
inactive: outcome [1] | outcome [2] | outcome [3] | outcome [4] | outcome [5] | max activity [6] -11.1% [at 8 µM, stronger effect = lower value] | outcome [7] | outcome [8] | outcome [9]

C[C@H](CO)N1C[C@H](C)[C@@H](CN(C)Cc2ccc(Cl)c(Cl)c2)OCCCC[C@H](C)Oc2ccc(NC(=O)Nc3ccccc3)cc2C1=O
inactive: outcome [1] | outcome [2] | outcome [3] | outcome [4] | outcome [5] | max activity [6] -26.8% [at 0.26 µM, stronger effect = lower value] | outcome [7] | outcome [8] | outcome [9]

O=C(C[C@H]1CC[C@H]2[C@@H](COC[C@@H](O)CN2Cc2ccc(F)cc2)O1)NCc1ccccc1Cl
inactive: outcome [1] | outcome [2] | outcome [3] | outcome [4] | outcome [5] | max activity [6] -7.1% | outcome [7] | outcome [8] | outcome [9]

C[C@H]1CN([C@@H](C)CO)C(=O)c2ccccc2-c2ccccc2CO[C@H]1CN(C)S(=O)(=O)c1ccc(C(F)(F)F)cc1
inactive: outcome [1] | outcome [2] | outcome [3] | outcome [4] | outcome [5] | max activity [6] 11.8% [at 4.2 µM, stronger effect = lower value] | outcome [7] | outcome [8] | outcome [9]

C[C@H](CO)N1C[C@H](C)[C@H](CN(C)S(=O)(=O)c2cccs2)OCCCC[C@H](C)Oc2ccc(NC(=O)NC3CCCCC3)cc2C1=O
inactive: outcome [1] | outcome [2] | outcome [3] | outcome [4] | outcome [5] | max activity [6] 9.21% [at 0.26 µM, stronger effect = lower value] | outcome [7] | outcome [8] | outcome [9]

C[C@H](CO)N1C[C@H](C)[C@H](CN(C)Cc2ccc3c(c2)OCO3)Oc2ccc(NC(=O)Nc3cccc4ccccc34)cc2C1=O
inactive: outcome [1] | outcome [2] | outcome [3] | outcome [4] | outcome [5] | max activity [6] 49.4% [at 4.2 µM, stronger effect = lower value] | outcome [7] | outcome [8] | outcome [9]

C[C@@H]1CN([C@@H](C)CO)C(=O)c2cc(NC(=O)NC3CCCCC3)ccc2O[C@@H](C)CCCCO[C@H]1CN(C)Cc1ccc(C(F)(F)F)cc1
inactive: outcome [1] | outcome [2] | outcome [3] | outcome [4] | outcome [5] | max activity [6] -25.9% | outcome [7] | outcome [8] | outcome [9]

C[C@@H]1CN([C@@H](C)CO)C(=O)Cc2cc(NC(=O)Nc3ccc(C(F)(F)F)cc3)ccc2O[C@H]1CN(C)Cc1ccc(Cl)c(Cl)c1
inactive: outcome [1] | outcome [2] | outcome [3] | outcome [4] | outcome [5] | max activity [6] 9.21% [at 0.26 µM, stronger effect = lower value] | outcome [7] | outcome [8] | outcome [9]

C[C@@H]1CCCCO[C@@H](CN(C)C(=O)Nc2ccccc2)[C@H](C)CN([C@H](C)CO)C(=O)c2cc(NC(=O)Nc3ccc(C(F)(F)F)cc3)ccc2O1
inactive: outcome [1] | outcome [2] | activity change, negative = inhibition [3] 5.92% [at 8 µM] | outcome [4] | outcome [5] | max activity [6] 33.8% [at 16 µM, stronger effect = lower value] | outcome [7] | outcome [8] | outcome [9]

C[C@@H]1CN([C@H](C)CO)C(=O)c2cc(NS(=O)(=O)c3ccc(F)cc3)ccc2O[C@@H]1CN(C)Cc1ccc(C(F)(F)F)cc1
inactive: outcome [1] | outcome [2] | outcome [3] | outcome [4] | outcome [5] | max activity [6] -4.85% | outcome [7] | outcome [8] | outcome [9]

COc1cccc(S(=O)(=O)N(C)C[C@H]2OCc3ccccc3-c3c(n(C)c4ccccc34)C(=O)N([C@@H](C)CO)C[C@H]2C)c1
inactive: outcome [1] | outcome [2] | outcome [3] | outcome [4] | outcome [5] | max activity [6] -13.7% | outcome [7] | outcome [8] | outcome [9]

C[C@@H]1CN([C@@H](C)CO)C(=O)c2cc(NS(=O)(=O)c3ccc(F)cc3)ccc2O[C@@H](C)CCCCO[C@H]1CN(C)Cc1ccc(C(F)(F)F)cc1
inactive: outcome [1] | outcome [2] | outcome [3] | outcome [4] | outcome [5] | max activity [6] -20.3% [at 0.26 µM, stronger effect = lower value] | outcome [7] | outcome [8] | outcome [9]

C[C@@H]1CN([C@@H](C)CO)C(=O)c2ccccc2-c2ccccc2CO[C@@H]1CN(C)Cc1ccc2c(c1)OCCN2C
inactive: outcome [1] | outcome [2] | outcome [3] | outcome [4] | outcome [5] | max activity [6] 3.55% | outcome [7] | outcome [8] | outcome [9]

C[C@@H]1CCCCO[C@@H](CN(C)Cc2ccc(Cl)c(Cl)c2)[C@H](C)CN([C@H](C)CO)C(=O)c2cc(NS(=O)(=O)c3ccccc3)ccc2O1
inactive: outcome [1] | outcome [2] | outcome [3] | outcome [4] | outcome [5] | max activity [6] 8.76% [at 1.95 µM, stronger effect = lower value] | outcome [7] | outcome [8] | outcome [9]

C[C@@H]1CCCCO[C@H](CN(C)C(=O)Nc2ccc(C(F)(F)F)cc2)[C@@H](C)CN([C@@H](C)CO)C(=O)c2cc(NC(=O)Nc3ccccc3)ccc2O1
inactive: outcome [1] | outcome [2] | outcome [3] | outcome [4] | outcome [5] | max activity [6] -5.92% [at 16 µM, stronger effect = lower value] | outcome [7] | outcome [8] | outcome [9]

C[C@@H]1CCCCO[C@H](CN(C)S(=O)(=O)c2cccs2)[C@H](C)CN([C@@H](C)CO)C(=O)c2cc(NC(=O)CCC(F)(F)F)ccc2O1
inactive: outcome [1] | outcome [2] | outcome [3] | outcome [4] | outcome [5] | max activity [6] -17.7% | outcome [7] | outcome [8] | outcome [9]

COc1ccc(S(=O)(=O)Nc2ccc3c(c2)CC(=O)N([C@@H](C)CO)C[C@@H](C)[C@H](CN(C)Cc2ccc(-c4ccccc4)cc2)O3)cc1
inactive: outcome [1] | outcome [2] | outcome [3] | outcome [4] | outcome [5] | max activity [6] 35.7% [at 1 µM, stronger effect = lower value] | outcome [7] | outcome [8] | outcome [9]

Cc1ccc(S(=O)(=O)Nc2ccc3c(c2)CC(=O)N([C@H](C)CO)C[C@H](C)[C@@H](CN(C)Cc2ccc(Cl)c(Cl)c2)O3)cc1
inactive: outcome [1] | outcome [2] | outcome [3] | outcome [4] | outcome [5] | max activity [6] 29.2% [at 0.26 µM, stronger effect = lower value] | outcome [7] | outcome [8] | outcome [9]

C[C@@H]1CN([C@@H](C)CO)C(=O)Cc2cc(NC(=O)Nc3ccc(F)cc3)ccc2O[C@H]1CN(C)CC1CCCCC1
inactive: outcome [1] | outcome [2] | outcome [3] | outcome [4] | outcome [5] | max activity [6] 14.9% [at 2.1 µM, stronger effect = lower value] | outcome [7] | outcome [8] | outcome [9]

O=C(C[C@H]1CC[C@H]2[C@@H](COC[C@@H](O)CN2S(=O)(=O)c2ccccc2Cl)O1)N1CCC(Cc2ccccc2)CC1
inactive: outcome [1] | outcome [2] | outcome [3] | outcome [4] | outcome [5] | max activity [6] 32.6% [at 1 µM, stronger effect = lower value] | outcome [7] | outcome [8] | outcome [9]

C[C@@H]1CCCCO[C@@H](CN(C)C(=O)Cc2ccccc2)[C@@H](C)CN([C@@H](C)CO)C(=O)c2cc(NC(=O)Nc3ccc(C(F)(F)F)cc3)ccc2O1
inactive: outcome [1] | outcome [2] | outcome [3] | outcome [4] | outcome [5] | max activity [6] -12.2% [at 16 µM, stronger effect = lower value] | outcome [7] | outcome [8] | outcome [9]

C[C@@H]1CN([C@H](C)CO)C(=O)c2cc(NC(=O)Nc3ccc(F)cc3)ccc2O[C@@H](C)CCCCO[C@H]1CN(C)Cc1ccc(Cl)c(Cl)c1
inactive: outcome [1] | outcome [2] | outcome [3] | outcome [4] | outcome [5] | max activity [6] 26% | outcome [7] | outcome [8] | outcome [9]

Cc1cccc(-c2ccc([C@H]3[C@H](CO)N4CCCCN(S(=O)(=O)c5ccccc5C)C[C@@H]34)cc2)c1
inactive: outcome [1] | outcome [2] | outcome [3] | outcome [4] | outcome [5] | max activity [6] -11.5% | outcome [7] | outcome [8] | outcome [9]

C[C@@H]1CN([C@@H](C)CO)C(=O)c2cc(NC(=O)Nc3ccc(C(F)(F)F)cc3)ccc2O[C@@H](C)CCCCO[C@H]1CN(C)Cc1ccc(Cl)c(Cl)c1
inactive: outcome [1] | outcome [2] | outcome [3] | outcome [4] | outcome [5] | max activity [6] -12.8% [at 0.26 µM, stronger effect = lower value] | outcome [7] | outcome [8] | outcome [9]

Cc1cccc(S(=O)(=O)N2CC[C@@H]3[C@H](CO)Nc4ccc(C5=CCCCC5)cc4[C@@H]32)c1
inactive: outcome [1] | outcome [2] | outcome [3] | outcome [4] | outcome [5] | max activity [6] 25.1% [at 1.1 µM, stronger effect = lower value] | outcome [7] | outcome [8] | outcome [9]

C[C@@H]1CN([C@H](C)CO)C(=O)Cc2cc(NS(=O)(=O)c3ccccc3)ccc2O[C@@H]1CN(C)S(=O)(=O)c1ccc(Cl)cc1
inactive: outcome [1] | outcome [2] | outcome [3] | outcome [4] | outcome [5] | max activity [6] 47.5% | outcome [7] | outcome [8] | outcome [9]

C[C@H]1CCCCO[C@@H](CN(C)S(=O)(=O)c2cccs2)[C@@H](C)CN([C@@H](C)CO)C(=O)c2cc(NC(=O)NC3CCCCC3)ccc2O1
inactive: outcome [1] | outcome [2] | outcome [3] | outcome [4] | outcome [5] | max activity [6] -5.85% [at 8 µM, stronger effect = lower value] | outcome [7] | outcome [8] | outcome [9]
